Reference: PubChem BioAssay AID618 (Sanford-Burnham Center for Chemical Genomics, 2007)
Screen size: about 87,000 compounds; about 540 (0.62%) were called active. This is one part of a sample in which actives are shown more often than they occur. No rule for the calls is given here. Measured potencies and affinities stand elsewhere.

Assay: inhibitors of MT1-MMP promoter transcription, cell-based, luciferase reporter, luminescence (AID 618);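 also: actives suppress MT1-MMP promoter-driven transcription so potencies describe inhibitors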
Conditions: MT1-MMP promoter luciferase reporter cells
For `c1ccc(N2CCN(c3nc4cc5c(cc4s3)OCO5)CC2)cc1`, the outcome was “inactive”.
With `CCOc1ccccc1NC(=O)Cn1nnc(C(=O)NCc2ccco2)c1N` the outcome was “inactive”.
With `CC(=O)NCCSCCNC(C)=O` the outcome was “inactive”.
For `CC(=O)Nc1nnc(Cc2ccccc2)s1`, the outcome was “inactive”.
For `CN(C)C(=O)CCc1nc(-c2ccc(C(C)(C)C)cc2)no1`, the outcome was “inactive”.
In the case of `COc1ccccc1Oc1ccc2c(c1)C(=O)N(c1cccc(O)c1)C2=O`, the outcome is reported as “inactive”.
In the case of `O=C1CC(N2CCC(c3nc4ccccc4o3)CC2)C(=O)N1c1ccc(Cl)cc1` (stereo unspecified), the outcome is reported as “inactive”.
In the case of `COc1ccc2c(CC(=O)OCC(=O)c3ccc(F)cc3)coc2c1`, the outcome is reported as “inactive”.
With `Cc1ccc(C(=O)CC(=O)c2cc(Cl)ccc2O)cc1` the outcome was “inactive”.
In the case of `CSc1cc(-c2ccc(Cl)cc2)n(Cc2ccccc2)c(=O)c1C#N`, the outcome is reported as “inactive”.
In the case of `COc1ccccc1N1CCN(c2nc(C)nc3c2oc2ccccc23)CC1`, the outcome is reported as “active”.
With `Nc1ccc2oc(-c3cccc(Br)c3)nc2c1` the outcome was “inactive”.
With `COc1ccccc1NC(=O)C1C2CCCCC21` (stereo unspecified) the outcome was “inactive”.
With `Cc1ccc(C)c(-c2nc3cc(N)ccc3o2)c1` the outcome was “inactive”.
With `Cn1c(=O)c2c(ncn2CC(=O)N2CCN(c3ccccc3F)CC2)n(C)c1=O` the outcome was “inactive”.
In the case of `COC(=O)c1[nH]c2c(c1C)C(=O)CC(c1cccs1)C2` (stereo unspecified), the outcome is reported as “inactive”.
In the case of `CCC1=C/C(=C/N(C)c2ccccc2)C(=O)S1`, the outcome is reported as “inactive”.
For `COc1ccc2oc(=O)c(-c3nc(C)cs3)cc2c1`, the outcome was “inactive”.
With `CCC(=O)Nc1ccc2oc(-c3cccc(C)c3)nc2c1` the outcome was “active”.
In the case of `O=C(Nc1ccc(-c2nc3ccccc3o2)cc1)C1CCCO1` (stereo unspecified), the outcome is reported as “active”.
For `COc1ccc(OCc2nc3ccccc3[nH]2)cc1`, the outcome was “inactive”.
For `O=C(/C=C/Nc1ccccc1)c1ccccc1`, the outcome was “inactive”.
With `O=C1c2ccccc2S(=O)(=O)N1Cc1cc(=O)n2ccsc2n1` the outcome was “inactive”.
For `COc1cccc(CNc2ccc(F)c(Cl)c2)c1OC`, the outcome was “inactive”.
With `Cc1ccc(C(=O)NNS(=O)(=O)c2ccccc2[N+](=O)[O-])cc1` the outcome was “inactive”.
For `O=Cc1ccccc1OCCOc1ccccc1C=O`, the outcome was “inactive”.
For `CCCCCCCNC1=CC(=O)CC(c2ccco2)C1` (stereo unspecified), the outcome was “inactive”.
In the case of `CC(=O)Nc1ccc(SCC(=O)c2cc(C)n(C)c2C)cc1`, the outcome is reported as “inactive”.
In the case of `Cc1cccc(C2N(c3ccc(F)cc3)C(=O)C3CCCN32)c1` (stereo unspecified), the outcome is reported as “inactive”.
For `c1ccc(Nc2ccccn2)cc1`, the outcome was “inactive”.
With `COc1cccc(Cn2c(NCc3ccccn3)nc3c2c(=O)n(C)c(=O)n3C)c1` the outcome was “inactive”.
For `Cc1cc(SCc2cc(=O)[nH]c3ccccc23)nc2ccccc12`, the outcome was “inactive”.
For `CCN(CC)c1ccc2cc(-c3nnc(-c4ccccc4)o3)c(=O)oc2c1`, the outcome was “inactive”.
With `CC(=O)c1cccc(NC(=O)c2cc3ccccn3n2)c1` the outcome was “inactive”.
With `COc1ccc(CNc2nc3ccccc3n2CCN2CCOCC2)cc1` the outcome was “inactive”.
With `COc1cc(/C=N/O)ccc1OCc1ccc(C(=O)O)cc1` the outcome was “active”.
In the case of `COC(=O)c1ccc(OC(=O)c2ccc(OCc3c(C)noc3C)c(OC)c2)cc1`, the outcome is reported as “inactive”.
With `N#Cc1ccc(C23CC4(C2)[C@H](CN(Cc2ccc(C(F)(F)F)cc2)[C@@H]4c2ccccc2)C3c2ccc(C(F)(F)F)cc2)cc1` (stereo partly specified) the outcome was “inactive”.
With `Cc1ccc(-n2c(SCC(=O)NCc3ccco3)nnc2-c2cccnc2)c(C)c1` the outcome was “inactive”.
With `Cn1c(C(=O)NCCN2CCCCCC2)cc2c(=O)n(C)c3ccccc3c21` the outcome was “inactive”.
With `O=C(Nc1ccc2c(c1)OCCO2)c1cccnc1` the outcome was “inactive”.
For `COCCn1c(C)cc(C(=O)COC(=O)c2ccc(-n3nc(C)cc3C)cc2)c1C`, the outcome was “inactive”.
For `Brc1cccc(-c2nc(-c3ccncc3)no2)c1`, the outcome was “inactive”.
In the case of `Cc1cc(N2CCCCC2)n2ncc(-c3ccccc3)c2n1`, the outcome is reported as “inactive”.
For `Fc1ccc(-c2cc(C(F)(F)F)nc(N3CCCCC3)n2)cc1`, the outcome was “inactive”.
For `CCOC(=O)N1CCN(C(=O)c2ccc3c(c2)sc2nc(-c4ccccc4)cn23)CC1`, the outcome was “inactive”.
For `O=C1CC(=C2c3ccccc3-c3ccccc32)C(=O)N1CCN1CCN(c2ccccc2)CC1`, the outcome was “inactive”.
With `O=C(O)CSC1CC(=O)N(c2ccc(Cl)c(Cl)c2)C1=O` (stereo unspecified) the outcome was “inactive”.
In the case of `CCOC(=O)N1CCN(C(=O)CN(C2CCCCC2)S(=O)(=O)c2ccc(Cl)cc2)CC1`, the outcome is reported as “inactive”.
In the case of `COC(=O)C(C)Sc1ncnc2c1nnn2-c1ccc(F)cc1` (stereo unspecified), the outcome is reported as “inactive”.
In the case of `CN=Cc1c(NC)nc2c(C)cccn2c1=O`, the outcome is reported as “inactive”.
With `Cc1ccc(/C=C/C(=O)c2ccccc2)cc1` the outcome was “inactive”.
In the case of `COc1ccc(C)cc1S(=O)(=O)N(C)CC(=O)Nc1ccccc1`, the outcome is reported as “inactive”.
For `COc1ccc(NC(=S)N/C(=N/CS(=O)(=O)c2ccccc2)c2ccccc2)cc1`, the outcome was “inactive”.
With `Cn1c(=N)n(CC(=O)O)c2ccccc21` the outcome was “inactive”.
In the case of `COc1ccc(N2CCN(C(=O)c3ccc(CS(=O)(=O)c4ccc(OC)cc4)o3)CC2)cc1`, the outcome is reported as “inactive”.
For `CCCCS(=O)(=O)Nc1ccc(C(=O)NCC2CCCO2)cc1` (stereo unspecified), the outcome was “inactive”.
For `CCOC(=O)N1CCC(NC(=O)c2ccc3c(c2)sc2nc(-c4cccc(OC)c4)cn23)CC1`, the outcome was “inactive”.
In the case of `Oc1c(CN2CCOCC2)cc(COCc2ccccc2)c2cccnc12`, the outcome is reported as “inactive”.
With `CCCCOC(=O)C(C)Nc1n[nH]c(=S)[nH]c1=O` (stereo unspecified) the outcome was “inactive”.
In the case of `CN=c1scc(C)n1/N=C/c1ccc(O)c(O)c1O`, the outcome is reported as “inactive”.
With `CCCNc1cc(C)oc(=O)c1C(=O)CCC` the outcome was “inactive”.
With `c1ccc2c(c1)CCN(c1nc3cc4c(cc3s1)OCCO4)C2` the outcome was “active”.
For `C=CCSc1nnc(-c2ccc(Cl)cc2Cl)o1`, the outcome was “inactive”.
With `CCOC(=O)c1[nH]c(C)c(C(=O)Nc2cc(Cl)ccc2C)c1C` the outcome was “active”.
With `COc1cc2c(cc1OC)C1Cc3ccc(OC)c(OC)c3CN1CC2` (stereo unspecified) the outcome was “inactive”.
For `COc1ccc2c(c1)Cc1sc(NC(=O)c3ccco3)nc1-2`, the outcome was “inactive”.
With `Cn1ccnc1SCc1cn2ccccc2n1` the outcome was “inactive”.
For `CCN1C(=O)C2C(c3ccccc3F)NC(Cc3ccc(O)cc3)(C(=O)OC)C2C1=O` (stereo unspecified), the outcome was “inactive”.
With `CCN(CC)CC(O)COc1ccccc1C(=O)CCc1ccccc1` (stereo unspecified) the outcome was “inactive”.
For `N#Cc1nn(-c2ccccc2)nc1N1CCCCC1`, the outcome was “inactive”.
In the case of `COC(=O)c1sc(S(=O)(=O)NCc2cccs2)c(C(=O)OC)c1C`, the outcome is reported as “inactive”.
For `Cc1c(C(=O)N2CCOCC2)sc2nc(-c3ccccc3)cn12`, the outcome was “inactive”.
In the case of `C=CCc1c(C)nc(SC)nc1Nc1ccc(C(C)=O)cc1`, the outcome is reported as “inactive”.
For `CC(C)c1nc(=S)c2ccccc2[nH]1`, the outcome was “inactive”.
For `CCN(CC)C(=O)C(C)N(C#N)c1nc(NC(C)C)nc(NC(C)C)n1` (stereo unspecified), the outcome was “inactive”.
For `c1ccc(OCCSc2nnnn2-c2ccccc2)cc1`, the outcome was “inactive”.
With `CCC(OC(=O)c1cc2sccc2n1C)C(=O)NCC1CCCO1` (stereo unspecified) the outcome was “inactive”.
For `Oc1ccccc1-c1cc(-c2cccc(F)c2)n[nH]1`, the outcome was “inactive”.
In the case of `CCc1nnc(NC(=O)C2COc3ccccc3O2)s1` (stereo unspecified), the outcome is reported as “inactive”.
With `c1c2c(cc3sc(N4CCOCC4)nc13)OCO2` the outcome was “inactive”.
With `CCOC(=O)/C(=C\c1cccnc1)C(=O)c1cc(C(C)=O)c(Nc2ccccc2)s1` the outcome was “active”.
For `COc1cccc(C2CC(=O)Nc3cc4c(cc32)OCCO4)c1OC(C)C` (stereo unspecified), the outcome was “inactive”.
With `CCOC(=O)CNC(=O)c1cn(CC(C)C)c(=O)c2cc(OC)c(OC)cc12` the outcome was “inactive”.
With `COc1cc(C)c(Cl)cc1S(=O)(=O)n1cnc(C)c1` the outcome was “inactive”.
With `COc1ccc(CN2CC(C(=O)NCc3ccc4c(c3)OCO4)CC2=O)cc1` (stereo unspecified) the outcome was “inactive”.
For `O=C(O)C1CCCCC1C(=O)NC1CCCCC1` (stereo unspecified), the outcome was “inactive”.
In the case of `O=C(COc1cccc(C(F)(F)F)c1)NCCCN1CCCC1=O`, the outcome is reported as “inactive”.
With `CCOC(=O)c1[nH]c(C)c(C(=O)Nc2ccc(C)c(Cl)c2)c1C` the outcome was “inactive”.
For `Cc1ccc(C2CC(c3ccco3)n3nc(N)nc3N2)cc1` (stereo unspecified), the outcome was “inactive”.
In the case of `CCCCCC(=O)N(O)C1CC(=O)N(c2ccccc2)C1=O` (stereo unspecified), the outcome is reported as “inactive”.
For `CCC(C)C(=O)N1CCc2cc(-c3csc(N)n3)ccc21` (stereo unspecified), the outcome was “inactive”.
With `Cc1ccc(-c2nnc(SCC(=O)N3CCCC3)o2)cc1C` the outcome was “inactive”.
In the case of `COc1ccc(Cl)cc1NS(=O)(=O)c1ccc(OC)c(OC)c1`, the outcome is reported as “inactive”.
For `CC1=C(C(=O)OC(C)C)C(c2cccc(F)c2)N2C(=O)C(C)SC2=N1` (stereo unspecified), the outcome was “inactive”.
With `COc1ccc(C(=O)C(CN2CCOCC2)c2ccccc2)cc1F` (stereo unspecified) the outcome was “inactive”.
In the case of `c1ccc2oc(SCc3cn4ccccc4n3)nc2c1`, the outcome is reported as “inactive”.
In the case of `CC1(C)CC(=O)C2=C(C1)N(CCN1CCOCC1)C1=C(C(=O)CC(C)(C)C1)C2c1cccc(F)c1`, the outcome is reported as “inactive”.
With `Cc1onc(-c2c(F)cccc2Cl)c1C(=O)OCn1nnc2ccccc2c1=O` the outcome was “inactive”.
For `O=C1CCCCCN1C(=O)c1cccc(C(=O)N2CCCCCC2=O)c1`, the outcome was “inactive”.
For `Cc1onc(-c2c(F)cccc2Cl)c1C(=O)NCCCN1CCOCC1`, the outcome was “inactive”.
With `CCOC(=O)c1ccc(NC(=O)N2CCc3ccccc32)cc1` the outcome was “inactive”.
In the case of `O=C(NCCCn1ccnc1)c1cc2c(s1)CCCCC2`, the outcome is reported as “inactive”.
For `O=C(CSCCO)Nc1ccc(C2CCCCC2)cc1`, the outcome was “inactive”.
In the case of `CC(C)C(=O)N1CCc2cc(-c3csc(N)n3)ccc21`, the outcome is reported as “inactive”.
With `CCN(CC)c1ccc2cc(C(=O)Nc3ccccn3)c(=O)oc2c1` the outcome was “inactive”.
In the case of `COc1ccc(NC(=O)CSc2nnc(-c3cccnc3)o2)cc1`, the outcome is reported as “inactive”.
In the case of `COc1ccc(NC(=O)C(CC(C)C)NC(=O)c2ccccc2C)cn1` (stereo unspecified), the outcome is reported as “inactive”.
In the case of `COc1ccccc1C(=O)N1CCN(c2cccc(C(F)(F)F)c2)CC1`, the outcome is reported as “active”.
With `O=C(NCc1cccnc1)C1CCN(S(=O)(=O)N2CCC3(CC2)OCCO3)CC1` the outcome was “inactive”.
With `CCCC(=O)Nc1ccc(-c2nc3cc(C)c(C)cc3o2)cc1` the outcome was “inactive”.
With `O=C(CCN1C(=O)COc2ccccc21)NCc1cccnc1` the outcome was “inactive”.
For `Cc1cccc(CSC2=NCCN2C(=O)c2ccco2)c1`, the outcome was “inactive”.
For `Cc1ccc(Nc2cc(C)nn2-c2nc(C)cc(C)n2)cc1`, the outcome was “inactive”.
In the case of `COc1ccccc1CN1CCSCC1`, the outcome is reported as “inactive”.
In the case of `Cc1nc2ccc3nc(NC(=O)c4ccc5c(c4)OCCO5)sc3c2s1`, the outcome is reported as “inactive”.
With `CN(C)CCNC(=O)c1coc(=O)c(Br)c1` the outcome was “inactive”.
In the case of `COc1ccc(-c2c(C)n([O-])c3c([n+]2=O)CCCC3)cc1`, the outcome is reported as “inactive”.
For `COc1cc2nc(C)sc2cc1SC`, the outcome was “inactive”.
With `COc1ccc(C(CNC(=O)c2ccc(-n3cnnn3)cc2)N2CCOCC2)cc1` (stereo unspecified) the outcome was “inactive”.
In the case of `CC(=NCCCn1ccnc1)C1=C(O)c2ccccc2C1=O`, the outcome is reported as “inactive”.
